# Screening results: PubChem BioAssay, National Center for Advancing Translational Sciences (NCATS)
# This is a sample that favours compounds with a hit; in the whole collection about 21% have one here.
# ClpP mod: qHTS Assay for Activators of ClpP; ATP-dependent Clp protease proteolytic subunit (Bacillus subtilis (strain 168)), P80244; purified B. subtilis ClpP, FRET peptide cleavage, 20 min; Potency, µM (highest dose often 57.5 µM), for inactives: top-dose activity change, negative = active; actives 1.9% (n = 340,000); active = well fitted falling curve with a large enough effect; inconclusive = small, poorly fitted or top-dose-only effect; inactive = no such curve, though single readings can be large or run the other way; note: potency is the fitted concentration of half-maximal effect; the source files actives as falling curves though it sought activators and does not explain the sign; nearly all actives have a fitted effect of over 65% in size
#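 FRET quenching reversal measured ClpP activation: 10 microg/mL B. subtilis ClpP at pH 8 with the FRET-FV decapeptide, read at 430 nm after 320 nm excitation. The 20-min minus 0-min signal was scaled between DMSO/no-enzyme wells and ADEP (5.8 microM final).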
# DRD3 agonist: agonists of human D3 dopamine receptor; P35462; D3R DiscoveRx beta-arrestin cells, luminescence, 90 min; max activation, %; actives 0.58% (n = 410,000); AID 652048; in the data active = max activation above about 30%; note: 0% is about no effect
#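 Cells at 1500/well, incubated overnight, then treated with pinned compounds (dopamine as control) for 90 min at 37 degrees C. DiscoveRx reagent added for 30 - 60 minutes at room temperature; luminescence read.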
# DT40 TDP1 CPT: growth inhibition of DT40 Tdp1-/-;hTDP1 cells with camptothecin (screen for TDP1 inhibitors); chicken DT40 Tdp1-/-;hTDP1 cells + 20 nM CPT, ATP luminescence, 48 h; Potency, µM (doses to about 46.2 µM), inactives show top-dose activity change, negative = growth inhibition, actives largely listed as inhibitors; actives 12% (n = 420,000); AID 686979; note: potency is the fitted concentration of half-maximal effect; % is set by controls: 0 for no effect and ±100 for the full control effect; nearly all actives have a fitted effect of over 55% in size
#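 Chicken DT40 Tdp1-/- cells complemented with human TDP1, 400 cells/well, exposed to compounds plus 20 nM camptothecin for at least 48 h at 37 C; viability read as ATP content by CellTiter-Glo luminescence.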
# DT40 TDP1 no CPT: qHTS for Inhibitors of human tyrosyl-DNA phosphodiesterase 1 (TDP1): qHTS in cells in absence of CPT; DT40 Tdp1-/- hTDP1 cells, no CPT, ATP luminescence, 48 h; Potency, µM (highest dose often 46.2 µM), inactives show at the highest dose activity change, negative = growth inhibition, actives largely listed as inhibitors; actives 15% (n = 420,000); note: potency is the fitted concentration of half-maximal effect; % is set by controls: 0 for no effect and ±100 for the full control effect; nearly all actives have a fitted effect of over 55% in size
#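 Camptothecin absent (DMSO only). Human TDP1-complemented DT40 knockout cells, 400 cells/well, 37 °C for minimum 48 hr; ATP measured via CellTiter-Glo, 30 min dark incubation, luminescence.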
# IL1B secr inh: blocks inflammasome-driven IL-1 beta release; AID 743279; activity change, % at 57.5 µM; actives 4.7% (n = 360,000); THP-1 LPS/ATP IL-1B secretion, AlphaLISA, 16 h; active compounds read low; in the data active = activity change below about -50%; inconclusive = mostly about -30% to -49%; note: % is set by controls: 0 for no effect and ±100 for the full control effect
#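 THP-1 cells pretreated 1 hr with compounds (up to 57.5 uM final), then stimulated with LPS (250 ng/mL final) plus ATP (1.25 mM final); secreted IL-1B measured by AlphaLISA after 16 hr, decreased signal indicating inhibition.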
# DRD3 antagonist: antagonists of human D3 dopamine receptor; P35462; D3R cells, DiscoveRx beta-arrestin luminescence, antagonist mode; active compounds read low; max response, negative = inhibition, %; actives 2.5% (n = 360,000); AID 652054; in the data active = max response below about -50%; inconclusive = no clear call, values can overlap the other calls; note: % is set by controls: 0 for no effect and ±100 for the full control effect
#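 Cells plated overnight at 1500 cells/well, then exposed to library compounds with dopamine controls for 90 minutes at 37 degrees C. DiscoveRx reagent added for 30–60 minutes at room temperature; luminescence read, quantitative HTS format.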
# Active calls of the source: *; ? = inconclusive; nt = no result shown; [ ] = another dose, or the depositor's remark. Unless noted, calls come from the whole dose curve; as a rule, active = well fitted inhibition curve with a large enough effect; inconclusive = small, poorly fitted or top-dose-only effect; inactive = flat fitted curve, though single readings scatter.
SMILES,ClpP mod,DRD3 agonist,DT40 TDP1 CPT,DT40 TDP1 no CPT,IL1B secr inh,DRD3 antagonist
COC(=O)[C@@]12C[C@@H](CC(=O)NCCc3ccccc3OC)C(=O)N(Cc3ccccc3)C1=CCC(C)(C)C2,3%,-10,21µM*,?,?,0
C=CCOc1ccc(C2C(C#N)=C(N)N(Nc3ccccc3)C3=C2C(=O)CCC3)cc1OC (stereo not given),?,-1,?,16µM*,14,-23
COc1ccc(Oc2ncc3nc(-c4ccc(OC)cc4)c(=O)n(C)c3n2)cc1,nt,nt,-11%,-15%,nt,nt
CCN(c1ccccc1)S(=O)(=O)c1ccc(Cl)c(C(=O)Nc2ccncc2)c1,-2%,0,?,12µM*,4,13
O=c1cc(/C=C/c2ccc([N+](=O)[O-])cc2)c2ccccc2[nH]1,-1%,nt,-20%,-6%,nt,nt
O=S1(=O)CCC(N=Nc2c(O)n(Cc3ccccc3)c3ccccc23)C1 (stereo not given),0%,-11,21µM*,?,-9,-2
Cc1cc2nc3ccc(N(C)C)cc3nc2cc1N,2%,2,?,15µM*,?,?
CCOC(=O)[C@]12CCC=C1N(Cc1cccc3ccccc13)C(=O)[C@H](CC(=O)NCc1ccc(C)o1)C2,-11%,2,16µM*,23µM*,0,0
Cc1cc(C)c(NC(=O)CSc2nc(C)cc(C)c2C#N)c(C)c1,-4%,-8,nt,nt,nt,nt
COc1ccc(C(=O)N/C(=C\c2ccco2)C(=O)NCCCn2ccnc2)cc1,101%,-17,-5%,-1%,-1,-55*
Cc1cc(NC(=O)CCCSc2nc(-c3ccco3)cc(C(F)(F)F)n2)n(-c2ccccc2)n1,-1%,15,?,21µM*,-27,39
C(=C\c1ccccc1)/CN1CCN(C(c2cccc3ccccc23)c2nnnn2Cc2ccccc2)CC1 (stereo not given),0%,-11,16µM*,16µM*,?,?
Cc1nc(C(F)(F)F)ccc1C(=O)N1CCCC(C(=O)O)CC1 (stereo not given),0%,-3,-6%,-2%,0,-23
COc1cc(C(=O)NCCCCc2ccccc2)cc(OC)c1OC,-1%,0,?,5.8µM*,-2,29
CCOC(=O)c1c(C)[nH]c(C(=O)N2CCC(C(=O)OCC)CC2)c1C,0%,-10,-19%,11%,16,14
Cc1cc(Br)ccc1NC(=O)CNC(=O)c1cnn(C)c1,-2%,-4,-14%,-15%,0,10
COc1ccc(N2CC(NC(=O)c3ccc4ccccc4c3)CC2=O)cc1OC (stereo not given),nt,1,?,?,18,11
CN1CCN(/N=C/c2c3ccccc3c(Cl)c3ccccc23)CC1,0%,-3,?,?,-74*,11
CN1CCN(C(=O)/C=C/c2cn(-c3ccccc3)nc2-c2ccc3c(c2)OCCO3)CC1,nt,-11,-2%,-21%,-62*,5
COc1ccc(NC(=O)C2CCCN(S(C)(=O)=O)C2)cc1OC (stereo not given),-2%,-1,16%,11%,3,2
O=S(=O)(c1ccc(F)c(F)c1)N1CCN(c2ncccn2)CC1,-1%,2,9%,2%,-7,4
O=C(NCC(F)(F)F)c1ccc(S(=O)(=O)Nc2ccccc2N2CCCC2)cc1,nt,1,-27%,-29%,42,-12
CCOc1ccc(NC(=O)CSc2nnc3scc(-c4ccccc4)n23)cc1,-1%,1,-23%,?,nt,nt
Cn1c(N2CCCC2)nc2c1c(=O)[nH]c(=O)n2C,nt,-10,-11%,-3%,23,2
COc1ccc(-c2c(C(=O)c3ccccc3)[nH]c(N)c2C(=O)c2ccccc2)cc1OC,2%,-10,?,?,0,-67*
SMILES,ClpP mod,DRD3 agonist,DT40 TDP1 CPT,DT40 TDP1 no CPT,IL1B secr inh,DRD3 antagonist
Cc1cccc(-n2ccnc2SCC(=O)Nc2nnc(C)s2)c1,-2%,1,?,15µM*,-11,-9
O=C(CCN1CCCCC1)NNC(=O)C12CC3CC(CC(C3)C1)C2,1%,-4,-6%,1%,10,-24
COc1cc(/C=N/N2CCOCC2)ccc1OCc1ccc(Cl)cc1,nt,5,-2%,?,-11,3
COc1ccc(Nc2nc(C)nc(N)c2S(=O)(=O)c2ccccc2)cc1,4%,-3,nt,nt,nt,nt
CC1CCC(NC(=O)COc2ccc(C(=O)c3ccccc3)cc2)CC1 (stereo not given),-3%,4,?,10µM*,-65*,-3
COc1ccc([C@H]2C=C3CN(C(=O)OC(C)(C)C)S(=O)(=O)[C@H]3C[C@H]2OC(=O)c2cccs2)cc1,-4%,-5,-22%,?,-2,4
C[C@H]1CN([C@@H](C)CO)C(=O)CCCn2nncc2CO[C@H]1CN(C)C(=O)C1CC1,1%,0,-10%,?,-15,-14
CCOC(=O)[C@H](CCc1ccccc1)N[C@@H](C)C(=O)N1[C@H](C(=O)O)C[C@H]2CCCC[C@@H]21,nt,-15,4%,-9%,nt,nt
O=C1N[C@@H](Cc2c[nH]c3ccccc23)C(=O)N[C@H]1Cc1c[nH]c2ccccc12,nt,nt,-18%[9.04 µM],-17%[9.04 µM],nt,nt
O=C(OCc1cn(Cc2ccccc2)nn1)c1ccccc1,-2%,-5,-3%,-3%,23,6
CCOc1cc(/C=C2\C(=O)ON=C2c2ccccc2)ccc1OC,1%,-2,23µM*,18µM*,-94*,-9
COc1ccccc1N1CCN(C(=O)c2ccc(S(=O)(=O)N3CCCC3)cc2)CC1,1%,5,?,16µM*,4,16
CC1=C(C(=O)OCC2CCCCC2)C(c2ccc(Cl)cc2Cl)CC(=O)N1 (stereo not given),2%,5,?,21µM*,nt,nt
CCOc1ccc(C(=O)Nc2ccc(-c3cc4ccccc4oc3=O)c(C)c2)cc1[N+](=O)[O-],?,1,13µM*,12µM*,66,-28
COc1cccc(C(=O)NCCc2csc(-c3ccc(Cl)cc3)n2)c1,-11%,15,16µM*,?,nt,nt
